Test results: PubChem BioAssay (NCATS)
“And” between values parts separate entries of the source, which are not always exact repeats. Equal values may be shown once. Results filed as inconclusive are left out. Entries that show only a call come without a potency. A number with no mark means an inactive call. The source made the active and inactive calls. Calls come from the whole dose curve; as a rule, active = well fitted curve in the direction sought with a large enough effect; inconclusive = small, poorly fitted or top-dose-only effect, or another doubt; inactive = no such curve, though single readings can be large; an effect the other way counts as inactive or inconclusive.

Assays:
[1] = biological target: Cellular tumor antigen p53 (Homo sapiens) (UniProt P04637); assay: Primary qHTS for small molecule compounds that upregulate eGFP-tagged delta133p53alpha (in N-terminal) cells. (AID 2060322); conditions: NCI-H358 eGFP-delta133p53alpha fluorescence, 24 h; activation: active compounds read high; note: nearly all actives have a fitted effect of over 75% in size; note: potency is the fitted concentration of half-maximal effect; for activation: series mostly up to about 56 µM
Outline: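 NCI-H358 cells pre-induced 24 h with 10 ng/ml doxycycline to express N-terminal eGFP-delta133p53alpha, then dosed 24 h at 37C without doxycycline; fixed, Hoechst-stained, GFP intensity by laser scanning cytometry, normalized to DMSO (0%) and 57.5 uM 5-azacytidine (100%).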

[2] = biological target: Aldehyde dehydrogenase, mitochondrial (Homo sapiens) (UniProt P05091); assay: qHTS for Inhibitors of the Aldehyde Dehydrogenase Family (ALDH2) Primary screen (AID 2061308); note: nearly all actives have a fitted effect of over 55% in size
[3] = biological target: Retinaldehyde dehydrogenase 3 (Homo sapiens) (UniProt P47895); assay: qHTS for Inhibitors of the Aldehyde Dehydrogenase Family (ALDH1A3) Primary screen (AID 2061315)

Cellular tumor antigen p53 (Homo sapiens), sequence (P04637 whole entry, looked up): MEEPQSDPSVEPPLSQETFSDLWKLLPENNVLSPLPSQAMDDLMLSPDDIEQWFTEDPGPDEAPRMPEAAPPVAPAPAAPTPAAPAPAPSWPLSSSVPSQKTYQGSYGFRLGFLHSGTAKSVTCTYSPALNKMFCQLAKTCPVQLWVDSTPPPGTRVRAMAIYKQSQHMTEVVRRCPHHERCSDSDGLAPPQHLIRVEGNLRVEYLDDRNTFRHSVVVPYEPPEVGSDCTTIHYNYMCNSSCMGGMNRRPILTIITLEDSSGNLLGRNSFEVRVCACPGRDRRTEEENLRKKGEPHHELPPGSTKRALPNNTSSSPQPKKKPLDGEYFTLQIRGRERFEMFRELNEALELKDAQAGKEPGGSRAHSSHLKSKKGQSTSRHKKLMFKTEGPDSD

SMILES | activation [1] | Potency [2] | Potency [3] | Potency [1] | activity change, negative = inhibition [2] | activity change, negative = inhibition [3]
C=C1C(OC(C)=O)C(=O)C2C(C)(C)C(O)CCC2(C)C1CC(OC(C)=O)/C(C)=C/COC(C)=O (stereo not drawn) | -14.5% | inactive | inactive | – | – | –
COc1cc(C/C(=C/NC(C)=O)N(CC(=O)Cc2ccccc2)C(C)=O)cc2c1OCO2 | -26% | inactive | inactive | – | – | –
COc1cc(C(=O)OC[C@@]2(O)CO[C@@H](O[C@H]3[C@H](Oc4ccc(C(=O)O)cc4OC)O[C@H](CO)[C@@H](O)[C@@H]3O)[C@@H]2O)ccc1O | -13.7% | inactive | inactive | – | – | –
C=CC(=O)Nc1cc(Nc2nccc(-c3c[nH]c4ccccc34)n2)c(OC)cc1N(C)CCN(C)C | – | inactive | inactive | 10.7 µM (active) | – | –
O=C(O)/C=C/c1ccc(O[C@@H]2O[C@H](CO)[C@@H](O)[C@H](O)[C@H]2O)cc1 | -3.82% | inactive | inactive | – | – | –
CN1C(=O)c2ccccc2NC(=O)[C@]12O[C@@H]2c1cccc(O)c1 | -1.53% | inactive | inactive | – | – | –
C/C=C(/C)C(=O)OC1C(OC(C)=O)C23C(O)OC4(CCC5C6(C)CCC(OC7OC(C(=O)O)C(O)C(OC8OC(CO)C(O)C(O)C8OC8OC(C)C(O)C(O)C8OC8OCC(O)C(O)C8O)C7OC7OC(CO)C(O)C(O)C7O)C(C)(C)C6CCC5(C)C4(C)CC2OC(C)=O)C3CC1(C)C (stereo not drawn) | -7.63% | – | – | – | 23.8% [at 11.2 µM] | 2.15% [at 11.2 µM]
CC(=O)OC1C(O)CC2(C)C(CCC3(C)C2CC=C2C4C5(CCC(CO[C@@H]6O[C@H](CO)[C@@H](O)[C@H](O)[C@H]6O)(OC5=O)C4(C)O)C(O)CC23C)C1(C)C (stereo partly drawn) | -11.5% | inactive | inactive | – | – | –
C/C=C/C=C/C=C/C(=O)O[C@@H]1C=C(CO)C(O)(C(=O)OC)[C@@]2(C)CCCC(C)(C)C12 (stereo partly drawn) | -10.7% | inactive | inactive | – | – | –
CC1=C(C(=O)O)/C(=C\CO[C@@H]2O[C@H](CO)[C@@H](O)[C@H](O)[C@H]2O)C(OC(=O)/C=C\c2ccc(O)cc2)C1 (stereo partly drawn) | 8.93% | inactive | inactive | – | – | –
COC(=O)C12C(=O)C(C)=C(O)C1(C)C(C)=CC1C34CCC(OC3=O)C(C)(C)C4CCC12C (stereo not drawn) | -16% | inactive | inactive | – | – | –
Cc1cc2c(c(=O)o1)C=C1CC[C@H]([C@H](C)Cn3cnc(=N)c4[nH]cnc43)C[C@@H]1O2 | 14.3% | inactive | inactive | – | – | –
COC12CC3C(C(C)C1=CC(=O)O2)C(O)C(OC(C)=O)C1C(C)(C)C(OC(C)=O)CCC31C (stereo not drawn) | -3.05% | inactive | inactive | – | – | –
C/C=C(\C)C(=O)OC1C2(O)CC3=C4CC(=O)OC(c5ccoc5)C4(C)CCC3C(C)(C2=O)C(C(OC(C)=O)C(=O)OC)C1(C)C (stereo not drawn) | -7.63% | inactive | inactive | – | – | –
CC(C)(C)NC(=O)[C@@H]1CN(Cc2cccnc2)CCN1C[C@@H](O)C[C@@H](Cc1ccccc1)C(=O)N[C@H]1c2ccccc2C[C@H]1O | -2.82% and 2.86% | inactive | inactive | – | – | –
COc1ccc(S(=O)(=O)Nc2cc(Cl)cc(Cl)c2OC)cc1N1CCNCC1 | 8.04% | inactive | inactive | – | – | –
CC(C)C[C@@H]1NC(=O)[C@@H]2C[C@@]34C[C@@H]5[C@@]6(C)CCCC(C)(C)C6CC[C@@]5(C)N(c5ccccc53)[C@H]4N2C1=O (stereo partly drawn) | 3.82% | inactive | inactive | – | – | –
CC1=CC(=O)[C@]2(O[C@@H]3O[C@@H](C)[C@H](O)[C@@H](O)[C@H]3OC(=O)/C=C/c3ccccc3)C=CO[C@@H](O[C@@H]3O[C@H](CO)[C@@H](O)[C@H](O)[C@H]3O)[C@H]12 | 3.05% | inactive | inactive | – | – | –
CC1(C)CC[C@]2(C(=O)O)[C@H](O)C[C@]3(C)C(=CCC4[C@@]5(C)CC[C@H](O[C@@H]6O[C@H](CO[C@@H]7OC[C@H](O)[C@H](O)[C@H]7O[C@@H]7OC[C@H](O)[C@H](O)[C@H]7O)[C@@H](O)[C@H](O)[C@H]6O)C(C)(C)C5CC[C@]43C)[C@@H]2C1 (stereo partly drawn) | -4.46% | inactive | inactive | – | – | –
O=C1NCc2nc3ccccc3c(=O)n2C1Cc1c[nH]c2ccccc12 (stereo not drawn) | -7.63% | inactive | inactive | – | – | –
OCCc1ccc(O[C@@H]2O[C@H](CO)[C@@H](O)[C@H](O)[C@H]2O)cc1 | -7.14% | inactive | inactive | – | – | –
